Values joined by “and” are separate entries in the source; they are usually repeats but may differ in a detail not shown here. Identical values can stand only once. Records with an inconclusive call do not appear. The source holds several records for some structures; these can differ, active in one and inactive in another. Active and inactive are the calls of the source. Rule for the calls: active = hit-call score of the fitted dose curve at least 0.9, where 1 is the maximum; inconclusive = response in the unintended direction; inactive = score below 0.9.
Target: Nuclear receptor subfamily 4 group A member 2 (Homo sapiens) (UniProt P43354)
Test: ATG_NURR1_TRANS: Attagene TRANS-FACTORIAL HepG2 Assay for human Nuclear Receptor Related Protein 1 (NURR1) (AID 2282985)
Conditions: HepG2 Attagene TRANS reporter, mRNA readout
Protocol: ATG_TRANS is a cell-based, multiplexed-readout assay that uses HepG2, a human liver cell line, with measurements taken at 24 hours after chemical dosing in a 24-well plate.ATG_NURR1_TRANS is one of 30 assay component(s) measured or calculated from the ATG_TRANS assay. It is designed to make measurements of mRNA induction, a form of inducible reporter, as detected with fluorescence intensity signals by Reverse transcription polymerase chain reaction (RT-PCR) and Capillary electrophoresis technology.Data from the assay component ATG_NURR1_TRANS was analyzed into 1 assay endpoint. This assay endpoint, ATG_NURR1_TRANS, was analyzed in the positive analysis fitting direction relative to DMSO as the negative control and baseline of activity. Using a type of inducible reporter, measures of mRNA for gain-of-signal activity can be used to understand the reporter gene at the transcription factor-level as they relate to the gene NR4A2. Furthermore, this assay endpoint can be referred to as a primary readout, because this assay has produced multiple assay endpoints where this one serves a reporter gene function. To generalize the intended target to other relatable targets, this assay endpoint is annotated to the nuclear receptor intended target family, where the subfamily is orphan.
Human liver HepG2 cells are transiently transfected with multiple reporter transcription units (MRTUs) in 6-well plates using FuGene 6 reagent (Roche; 3 ml FuGene/1 mg DNA). The MRTU constructs are regulated by a cis-regulating element (promoter). […] A major difference between the CIS and TRANS system is that in CIS activities of endogenous TFs are measured, whereas the TRANS assay evaluates changes in activities of exogenous, chimeric NR-Gal4 proteins. […] At the end of 24 hour incubation, total RNA was isolated using TriZol reagent (Invitrogen). The isolated RNA is then reverse-transcribed using oligo(dT) primer and Mo-MLV reverse transcriptase (Invitrogen) with DNAse I (Ambion) treatment for 30 min. The one-tenth of the produced cDNA was amplified by PCR using Taq DNA polymerase (Invitrogen) and two reporter sequence-specific primers. The PCR products were fluorescently labeled by primer extension with 6-arboxyfluorescein (6-FAM) 5'-labeled reporter sequence-specific primer (2 min at 95 C, 20 s at 68 C and 10 min at 72 C) and these products were digested with 5U of HpaI (New England Biolabs) for 2h at 37 C. The fragments were purified using Qiaquick PCR columns (Qiagen), analyzed on an ABI 3130xL genetic analyzer (Applied Biosystems) with peak positions identified by using a set of X-rhodamine (ROX)-labeled MapMarker1000 molecular weight standards (BioVentures). The raw capillary electrophoresis data was processed using Attagraph software (Attagene).

Nuclear receptor subfamily 4 group A member 2 (Homo sapiens), sequence (P43354 whole entry, looked up): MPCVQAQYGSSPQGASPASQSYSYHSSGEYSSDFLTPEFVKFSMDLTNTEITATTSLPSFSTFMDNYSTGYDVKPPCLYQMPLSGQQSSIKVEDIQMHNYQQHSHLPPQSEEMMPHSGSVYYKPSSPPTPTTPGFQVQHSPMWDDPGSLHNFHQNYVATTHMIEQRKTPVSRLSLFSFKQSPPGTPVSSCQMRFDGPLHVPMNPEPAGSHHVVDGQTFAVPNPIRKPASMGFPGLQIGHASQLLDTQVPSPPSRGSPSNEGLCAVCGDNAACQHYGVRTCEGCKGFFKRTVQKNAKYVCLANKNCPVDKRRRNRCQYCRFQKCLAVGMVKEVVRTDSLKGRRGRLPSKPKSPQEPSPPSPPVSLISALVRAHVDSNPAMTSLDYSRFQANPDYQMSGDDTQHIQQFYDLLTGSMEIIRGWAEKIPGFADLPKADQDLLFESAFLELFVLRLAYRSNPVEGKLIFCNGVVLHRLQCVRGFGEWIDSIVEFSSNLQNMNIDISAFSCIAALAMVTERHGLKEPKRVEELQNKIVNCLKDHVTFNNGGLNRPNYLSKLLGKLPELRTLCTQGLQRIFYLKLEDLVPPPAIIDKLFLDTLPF

SMILES | outcome | AC50
CCc1ccc(C(c2ccc(CC)cc2)C(Cl)Cl)cc1 | inactive | –
Oc1ccc(Nc2ccccc2)cc1 | inactive | –
CN(C)Cc1ccccc1O | inactive | –
OC[C@@H](O)[C@@H](O)[C@H](O)[C@@H](O)CO | inactive | –
FC(F)(F)C(F)(F)C(F)(F)C(F)(F)C(F)(F)C(F)(F)C(F)(F)C(F)(F)F | inactive | –
OCC(F)(F)C(F)(F)C(F)(F)C(F)(F)C(F)(F)C(F)(F)F | inactive | –
O=C(CC(=O)C(F)(F)C(F)(F)F)C(F)(F)F | inactive | –
CCCCCCCOC(=O)c1ccccc1C(=O)OCCCCCCC | inactive | –
CCCCCC=O | inactive | –
O=C(O)C(F)(OC(F)(F)C(F)(OC(F)(F)C(F)(OC(F)(F)C(F)(F)C(F)(F)F)C(F)(F)F)C(F)(F)F)C(F)(F)F (stereo not given) | inactive | –
O=C(O)C=C(C(F)(F)F)C(F)(F)F | inactive | –
OCCCC(F)(F)C(F)(F)C(F)(F)C(F)(F)C(F)(F)C(F)(F)C(F)(F)F | – | 16.6 µM (active) and 17.2 µM (active)
Nc1ccc(S(=O)(=O)Nc2nccs2)cc1 | inactive | –
C=CC(=O)OCC(F)(F)C(F)(F)C(F)(F)C(F)(F)C(F)(F)C(F)(F)C(F)(F)F | inactive | –
O=C(O)C(F)(F)C(F)(F)F | inactive | –
Nc1ccc([N+](=O)[O-])cc1O | inactive | –
c1ccc(-c2ccccc2-c2ccccc2)cc1 | – | 27.2 µM (active)
Nc1cc(Cl)c(N)c(Cl)c1 | inactive | –
C=CC(=O)OCC(F)(F)C(F)(F)C(F)(F)C(F)(F)COC(=O)C=C | inactive | –

SMILES | outcome | AC50
CC/C=C\CCOC(C)=O | inactive | –
CC(C)(C)c1ccc(OC2CCCCC2O)cc1 (stereo not given) | – | 100 µM (active)
CCc1c(Br)c(Br)c(Br)c(Br)c1Br | – | 26.8 µM (active)
CC(C)=CCCC(C)CCOC(=O)C(C)C (stereo not given) | inactive | –
CC(Cc1ccc(O)c(O)c1)C(C)Cc1ccc(O)c(O)c1 (stereo not given) | – | 57.1 µM (active)
CC/C=C\CCOC(=O)c1ccccc1 | inactive | –
O=C(O)C(F)(F)C(F)(F)C(F)(F)C(F)(F)C(F)(F)C(F)(F)C(F)(F)C(F)(F)Cl | inactive | 31.2 µM (active)
O=C(O)C(F)(OC(F)(F)C(F)(OC(F)(F)C(F)(F)C(F)(F)F)C(F)(F)F)C(F)(F)F (stereo not given) | inactive | 98.8 µM (active)
CCCCCCCCCCCCCCCC[N+](C)(C)Cc1ccccc1 | inactive | –
CCCCCCC(C)OC(=O)CCCCC(=O)OC(C)CCCCCC (stereo not given) | inactive | –
OCC(F)(F)C(F)(F)C(F)(F)C(F)(F)C(F)(F)C(F)F | inactive | –
FC(F)(F)C(F)(F)C(F)(F)C(F)(F)C(F)(F)C(F)(F)CCS | inactive | –
C=C(C)C(=O)OCC(F)(F)C(F)(F)C(F)(F)F | inactive | –
CCCCCCOC(=O)c1ccccc1O | inactive | –
O[Si](c1ccccc1)(c1ccccc1)c1ccccc1 | inactive | –
C=C(C)C(=O)OCC(F)(F)C(F)(F)C(F)(F)C(F)(F)C(F)(F)C(F)(F)C(F)(F)F | inactive | –
CCCCNc1ccccc1 | inactive | –
O=C(O)C(F)(F)C(F)(F)C(F)(F)C(F)(F)C(F)(F)C(F)(F)C(F)(F)C(F)(F)C(F)(F)C(F)(F)C(F)(F)C(F)(F)C(F)(F)F | inactive | –
O=S(=O)(OCCOC(F)(F)F)C(F)(F)F | inactive | –
